Screening data deposited in PubChem by National Center for Advancing Translational Sciences (NCATS).
D2 ag-1: Beta-Arrestin HTS for Positive Allosteric Modulators of the Human D2 Dopamine Receptor: Agonists; D(2) dopamine receptor (Homo sapiens), P14416; AID 624465, 2012; hit rate 0.084% among 360,000; DiscoveRx PathHunter D2 beta-arrestin, luminescence, 90 min; 100% = 57 uM dopamine signal; activation, % (test concentration not listed); in the data active = activation above about 40%; inconclusive = between about 15% and that limit
Target sequence (P14416 whole entry, looked up): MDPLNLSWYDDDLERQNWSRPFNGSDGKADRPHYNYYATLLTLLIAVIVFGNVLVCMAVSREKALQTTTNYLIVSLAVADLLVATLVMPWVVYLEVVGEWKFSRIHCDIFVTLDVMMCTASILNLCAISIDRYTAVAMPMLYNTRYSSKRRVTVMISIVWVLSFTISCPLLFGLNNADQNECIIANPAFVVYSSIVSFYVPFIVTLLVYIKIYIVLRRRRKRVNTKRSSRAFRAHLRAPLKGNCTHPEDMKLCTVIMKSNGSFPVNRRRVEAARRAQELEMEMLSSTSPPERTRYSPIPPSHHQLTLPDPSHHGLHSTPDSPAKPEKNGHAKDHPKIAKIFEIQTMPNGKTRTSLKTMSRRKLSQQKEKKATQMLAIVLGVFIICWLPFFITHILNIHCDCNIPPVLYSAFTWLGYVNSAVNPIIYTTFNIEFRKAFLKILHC
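Agonist mode: compounds alone added to overnight-plated D2 PathHunter cells for 90 min at 37 C, with 57 uM final dopamine (EC100) defining full response. Beta-arrestin recruitment detected by chemiluminescent reagent, read after 1 h at ambient temperature.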
D2 antagonist: HTS Assay for Allosteric Antagonists of the Human D2 Dopamine Receptor: Primary Screen for Antagonists | D(2) dopamine receptor (Homo sapiens), P14416 | HEK293 TREx D2 cells, calcium flux, dopamine EC80 | inhibition, % at 10 µM | hit rate 2% among 340,000 | AID 485344, 2010; in the data active = inhibition above about 30%; inactive = below that, where a call was filed; note: 0% is about no effect
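In this primary screen, negative modulation is detected by tracking calcium flux after an EC80 dopamine challenge in inducible HEK293 T-REx D2 cells preexposed to test compound for 180 s.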
D2 PAM-1: Beta-Arrestin HTS for Positive Allosteric Modulators of the Human D2 Dopamine Receptor: Potentiators; AID 624464, 2012; D(2) dopamine receptor (Homo sapiens), P14416; hit rate 0.23% among 360,000; DiscoveRx D2 beta-arrestin cells, luminescence, 90 min; 100% = 57 uM dopamine signal; potentiation, % (no concentration beside the values); in the data active = potentiation above about 50%; inconclusive = mostly about 30% to 49%
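PathHunter beta-arrestin assay in DiscoveRx D2 cells. Compounds were added with an EC20 of dopamine (50 nM final) for 90 min at 37 deg C. Luminescence was read 1 h after detection reagent, with 57 uM dopamine as the EC100 control.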
D2 ag-2: HTS Assay for Allosteric Agonists of the Human D2 Dopamine Receptor: Primary Screen for Agonists; D(2) dopamine receptor (Homo sapiens), P14416; activation, % at 2 µM; hit rate 0.53% among 340,000; HEK293 T-REx D2 cells, calcium flux agonist mode;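 active = activation over 3 SD above normal in the single-dose calcium agonist read, cut at about 30% in these data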; note: 0% is about no effect
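In this primary screen, compounds producing a positive calcium signal within 180 s of addition to tetracycline-induced, force-coupled HEK293 Trex D2 cells are flagged; cells are dye-loaded with a no-wash calcium kit beforehand.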
D2 PAM-2: HTS Assay for Positive Allosteric Modulators of the Human D2 Dopamine Receptor: Primary Screen for Potentiators | AID 485347, 2010 | HEK293 T-REx D2, calcium flux, EC20 dopamine potentiation | hit rate 0.34% among 340,000 | D(2) dopamine receptor (Homo sapiens), P14416 | potentiation, % at 10 µM;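 active = potentiation over 3 SD above the plate norm, cut at about 30% in these data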; note: 0% is about no effect
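Cells plated with tetracycline inducer and held overnight at 30 C; calcium dye loaded 30–90 min at room temperature; baseline taken, compound added and read 180 s; EC20 dopamine then added and read 180 s.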
Numbers without * were called inactive; ? = inconclusive; . = no result shown. In the library only some 2.4% were active in any assay of this set; here they are far more common.

SMILES | D2 ag-1 | D2 antagonist | D2 PAM-1 | D2 ag-2 | D2 PAM-2
CN1CCN(c2ccc(Cl)cc2NC(=O)C2COc3ccccc3O2)CC1 (stereo unspecified) | 0 | 2 | -14 | 0 | 6
COc1ccc(NC(=O)C(c2ccc(C)cc2)N(C)C(=O)CNC(C)=O)cc1 (stereo unspecified) | 1 | 5 | -4 | -1 | -5
COc1ccc(C(CNC(=O)C(C)(C)Oc2ccc(Cl)cc2)N2CCOCC2)cc1 (stereo unspecified) | -7 | . | -36 | . | .
COc1ccc(OCC(=O)Nc2nnc3n2CCS3)cc1 | . | . | . | 1 | 9
O=C(CCc1nnc(-c2ccc(-c3ccccc3)cc2)o1)N1CCCCC1 | 7 | 62* | -6 | 1 | 16
COc1ccc(NC(=O)Cn2ccn(Cc3ccccc3)c(=O)c2=O)cc1Cl | . | . | . | 1 | -11
Cn1c(CCN2CCCCC2)nc2cc(NS(=O)(=O)c3ccccc3)ccc21 | -4 | 38* | -13 | -1 | -16
COc1c(O)c(O)c2oc(-c3ccccc3)cc(=O)c2c1OC | 8 | -5 | ? | 0 | 14
Cc1cccc(NC(=O)c2ccc(F)c(S(=O)(=O)NCc3ccco3)c2)c1 | -1 | 33* | -6 | -2 | 1
Cc1ccc(CNc2ncnc3onc(C)c23)cc1 | . | . | . | 0 | 5
O=C(NCc1ccncc1)C(=O)NCC(c1ccco1)N1CCN(c2ccccc2F)CC1 (stereo unspecified) | 7 | 1 | -1 | 34* | -12
Cc1ccc(S(=O)(=O)Nc2ccc(N3CCN(C)CC3)nc2)cc1 | -7 | 4 | -21 | -1 | -14
CN(C(=O)COC(=O)C1CCN(S(=O)(=O)c2ccc3c(c2)OCCO3)CC1)c1ccccc1 | -1 | 6 | -6 | 1 | 7
Oc1ccc(N2CCN(c3ncnc4sc5c(c34)CCC5)CC2)cc1 | 11 | -9 | 68* | 0 | 4
CCn1c(SCC(=O)Nc2cc3oc4ccccc4c3cc2OC)nnc1-c1cccs1 | 12 | 45* | 0 | 37* | -15
CC(C)OCCCn1c(=O)c2ccccc2n2c(-c3ccccc3)nnc12 | . | . | . | 0 | -13
Cc1ccc(CN(C(=O)COc2cccc([N+](=O)[O-])c2)c2ccccn2)o1 | . | . | . | -1 | 21
Cc1ccc(OCC(=O)Nc2nnc(S(=O)(=O)N3c4ccccc4CC3C)s2)cc1 (stereo unspecified) | . | . | . | 0 | 0
CC1=C(C(=O)OCc2ccc(C)cc2)C(c2ccccc2F)CC(=O)N1 (stereo unspecified) | . | . | . | 0 | 5
CC[C@@]1(C(=O)OC)N[C@H](CN(C)C(=O)c2ccc(C(C)(C)C)cc2)[C@@H]2C(=O)N(Cc3ccccc3)C(=O)[C@@H]21 | 2 | . | 2 | . | .
COc1ccc(Cc2nnc(SCC(=O)N(C)c3ccccc3)o2)cc1 | 4 | 66* | -3 | -1 | 2
CN(C)S(=O)(=O)c1ccc(N2CCCC2)c(C(=O)NNC(=O)COc2ccccc2F)c1 | -1 | 57* | 2 | 1 | -5
Cc1cc(NS(=O)(=O)c2ccc(NC(=O)c3ccc([N+](=O)[O-])s3)cc2)nc(C)n1 | 12 | . | 60* | . | .
COc1ccc(C(CCN2CCCC(C)C2)c2c(OC)cc(OC)c3c2OC(=O)CC3c2cc(OC)c(OC)c(OC)c2)cc1 (stereo unspecified) | 2 | 52* | -23 | 0 | -27
Cc1cccc(C)c1NC(=O)C(=O)NCC(c1ccc2c(c1)OCO2)N1CCOCC1 (stereo unspecified) | . | . | . | 1 | 9
SMILES | D2 ag-1 | D2 antagonist | D2 PAM-1 | D2 ag-2 | D2 PAM-2
COC(=O)c1ccsc1NC(=O)CS(=O)(=O)c1ccccc1 | -1 | 31* | -12 | 0 | -12
CC1CN(C(=O)CCC(=O)N2CCN(c3ccccn3)CC2)c2ccccc2O1 (stereo unspecified) | -3 | -22 | -3 | 0 | -7
CC1CC(=O)C2=C(C1)Nc1ncnn1C2c1ccccc1 (stereo unspecified) | -2 | 9 | -4 | 1 | 34*
Cc1cccnc1NC(=O)CSc1ccc2c(c1)OCCO2 | -1 | 32* | -2 | 2 | -1
COc1ccc(Nc2ncc3c(n2)CC(c2ccc(C)cc2)CC3=O)cc1 (stereo unspecified) | 1 | 36* | 1 | 0 | 21
CC1CCCC(C)N1C(=O)Cn1cc(/C=C2/C(=O)Nc3ccccc32)c2ccccc21 (stereo unspecified) | -8 | 32* | -8 | 1 | -1
CCC(=O)NCCSc1c[nH]c2ccccc12 | -1 | -11 | -15 | 0 | 6
COc1ccc(CCN2C(=O)CC(N3CCN(S(=O)(=O)c4ccccc4)CC3)C2=O)cc1 (stereo unspecified) | 0 | 8 | -26 | 0 | 31*
CC1Cc2ccccc2N1C(=O)COC(=O)c1ccco1 (stereo unspecified) | 1 | . | -10 | . | .
O=S(=O)(c1ccc(Cl)cc1)n1ccc2cccnc21 | -1 | 19 | -10 | 0 | 38*
Cc1ccc(NC(=O)/C=C/c2cccc(C(F)(F)F)c2)cc1 | -3 | 69* | -9 | 1 | -21
CC(=O)c1cccc(NC(=O)Nc2sc3nc4n(c(=O)c3c2C)CCC(C)CC4)c1 (stereo unspecified) | . | . | . | 0 | -3
COc1ccccc1N1CCN(CC(=O)c2c(C)[nH]c3ccccc23)CC1 | 0 | 31* | -34 | 1 | -26
O=C(CCCc1ccccc1)c1ccccc1 | -1 | -12 | -6 | 0 | 26
CN(Cc1nc(-c2ccccc2)no1)C(=O)c1ccc2c(c1)OCO2 | 4 | -14 | -15 | 0 | -13
COc1cccc(/C=C/C(=O)OCC(=O)Nc2cc(C(F)(F)F)ccc2Cl)c1 | -1 | 34* | -3 | 2 | -7
Cc1ccc(N2C(=O)c3oc4cc(C)c(C)cc4c(=O)c3C2c2cccc(O)c2)nc1 (stereo unspecified) | . | . | . | 0 | -9
C=CCc1ccccc1OCC(O)CN1CCN(c2ccccc2F)CC1 (stereo unspecified) | 1 | 66* | -37 | 27 | -26
COc1cc(C)c(CN2CCC(Cc3ccccc3)CC2)cc1C | -5 | . | -7 | . | -19
COc1ccc(C(=O)[C@H]2[C@H]3C(=O)N(c4ccccc4)C(=O)[C@H]3C3C=CC=NN32)cc1 (stereo partly specified) | -3 | 43* | -3 | 0 | -4
Cc1[nH]c(=S)[nH]c(=O)c1Cc1ccc(OCC(C)C)cc1 | -2 | 31* | -3 | -1 | -5
CCCC(c1nnnn1CS(=O)(=O)c1ccc(C)cc1)N1CCN(c2ccc(F)cc2)CC1 (stereo unspecified) | -3 | 59* | -12 | 1 | .
OCC1(CCOc2ccccc2)CCN(Cc2ccc3cccc(F)c3n2)CC1 | -4 | 0 | -14 | 0 | 2
COc1ccccc1CNS(=O)(=O)c1ccc2c(c1)NC(=O)C(C)C(=O)N2 (stereo unspecified) | . | . | . | . | -28
CCc1ccc(NC(=O)N2CCN(c3nnc(C)c4c(C)n(-c5ccc(Cl)cc5)nc34)CC2)cc1 | . | . | . | 0 | 0
